Several values for one entry are separate records, joined by “and”; a condition that tells them apart may be missing. Equal values may be shown once. Inconclusive results are not listed. A call without a number means that no potency is given here. A structure can be active in one record and inactive in another. Activity calls are given as the source filed them. Unless noted, the call rests on the fitted dose curve; in most records, active means well fitted curve in the direction sought with a large enough effect in the repeat runs; inconclusive means weak or mixed curves; inactive means no such curve, though single readings can be large; an effect the other way counts as inactive or inconclusive.
Tests used:
[1] = qHTS assay for small molecules that induce genotoxicity in human embryonic kidney cells expressing luciferase-tagged ATAD5 (AID 651632); further: nearly all actives have a fitted effect of over 15% in size
Outline: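 Concentration-response screen for ATAD5 upregulation in HEK293T luciferase reporter cells; 16 hr treatment at 37C, then luminescence after 30 min with Amplite at room temperature.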

[2] = qHTS assay for small molecule agonists of the p53 signaling pathway - cell viability (AID 651633; calls by dose curve; further: nearly all actives have a fitted effect of over 30% in size; further: potency means the concentration at half of the fitted maximal effect)
Outline: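 p53RE-bla cells, seeded at 4,000 per well and rested 5 h at 37 C/5% CO2, received compounds in DMSO for 16 h at 37 C. CellTiter-Glo was then added, and luminescence was read after 30 min at room temperature to gauge cytotoxicity.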

[3] = qHTS assay for small molecule disruptors of the mitochondrial membrane potential - cell viability (AID 720634; calls by dose curve;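 further: human HepG2 liver cancer cells; series mostly up to about 83 µM; nearly all actives have a fitted effect of over 20% in size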)
Outline: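 In this qHTS format, HepG2 cells plated overnight were pinned with compound, incubated 1 hr, and assayed for ATP luminescence with CellTiter-Glo after m-MPI dye addition.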

[4] = qHTS assay to test for compound auto fluorescence at 590 nm (red) in HepG2 cells (AID 720674); further: potency means the concentration at half of the fitted maximal effect
Outline: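 Rose Bengal sodium served as the red fluorophore standard. HepG2 monolayers (overnight attachment, MEM with 10% FBS) were exposed to test compounds for 1 hr at 37 C and read at Ex 540/Em 590 nm.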

[5] = qHTS assay to test for compound auto fluorescence at 460 nm (blue) in HEK293 cells (AID 720678)
Outline: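 Triamterene serves as the blue fluorophore standard. Compound signal at 405/460 nm is read in HEK293 wells (2,000 cells, 10% dialyzed FBS) after overnight treatment at 37C.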

[6] = qHTS assay to test for compound auto fluorescence at 590 nm (red) in HEK293 cells (AID 720679); further: potency means the concentration at half of the fitted maximal effect
Outline: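 We plated HEK293 cells in 10% dialyzed FBS medium, let them adhere for 4-5 hr, then added 23 nL compound. Overnight at 37C and 5% CO2 preceded fluorescence measurement at 540/590nm.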

[7] = qHTS assay to test for compound auto fluorescence at 460 nm (blue) in HEK293 cell free culture (AID 720681)
Outline: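 Test compounds were pinned into cell-free culture medium (DMEM with 10% FBS) and fluorescence was read directly at Ex/Em 405/460 nm. Signals were expressed as fluorescence equivalents of triamterene, with DMSO vehicle as control.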

[8] = qHTS assay to test for compound auto fluorescence at 535 nm (green) in HEK293 cell free culture (AID 720682)
Outline: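 DMEM + 10% FBS, cell-free; cpd or DMSO pinned in; Ex485/Em535 read; output as fluorescein-equivalent signal.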

[9] = qHTS assay to test for compound auto fluorescence at 590 nm (red) in HEK293 cell free culture (AID 720683); further: potency means the concentration at half of the fitted maximal effect
Outline: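 Tox21 10K library compounds were pinned into cell-free DMEM with 10% FBS and fluorescence was read at excitation 540 nm. Activity is expressed as Rose Bengal sodium equivalency.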

[10] = qHTS assay to test for compound auto fluorescence at 590 nm (red) in HepG2 cell free culture (AID 720684); further: potency means the concentration at half of the fitted maximal effect
Outline: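 Ex 540 / Em 590 nm read of compound in cell-free MEM (10% FBS). Rose Bengal sodium reference.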

[11] = qHTS assay to test for compound auto fluorescence at 460 nm (blue) in HepG2 cell free culture (AID 720685)
Outline: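 Cell-free plates of MEM plus 10% FBS received 23 nL compound or DMSO vehicle; blue-channel (405/460 nm) intensity scored against triamterene as reference fluorophore.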

[12] = qHTS assay to test for compound auto fluorescence at 535 nm (green) in HepG2 cell free culture (AID 720686); further: potency means the concentration at half of the fitted maximal effect
[13] = qHTS assay to test for compound auto fluorescence at 460 nm (blue) in HepG2 cells (AID 720687)
Outline: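 Cells (2,000/well in MEM with 10% FBS) attached overnight at 37 C, then were exposed to compound or DMSO for 1 hr at 37 C, 5% CO2. Fluorescence read at Ex/Em 405/460 nm, expressed as triamterene-equivalent signal.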

[14] = target: Glucocorticoid receptor (Homo sapiens) (UniProt P04150); test: qHTS assay to identify small molecule agonists of the glucocorticoid receptor (GR) signaling pathway (AID 720691; active means well fitted activation curve with a large enough effect in the signal ratio in the repeat runs, not every such curve was filed as active; the % refers to the signal ratio)
Outline: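 Measures GR pathway activation through a GRE-beta-lactamase reporter stably integrated in HeLa cells, with 18 h compound treatment at 37 C and fluorescence detection using a FRET substrate.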

[15] = target: Glucocorticoid receptor (Homo sapiens) (UniProt P04150); test: qHTS assay to identify small molecule antagonists of the glucocorticoid receptor (GR) signaling pathway (AID 720692; active means well fitted inhibition curve with a large enough effect in the signal ratio in the repeat runs, not every such curve was filed as active; the % refers to the signal ratio; further: potency means the concentration at half of the fitted maximal effect)
Outline: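 Tox21 10K library screened in concentration-response for blockade of dexamethasone (5 nM final)-induced GRE-bla reporter activity in HeLa cells; 18 h treatment, fluorescence read.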

[16] = qHTS assay to test for compound auto fluorescence at 535 nm (green) in HEK293 cells (AID 720680)
[17] = qHTS assay for small molecule disruptors of the mitochondrial membrane potential (AID 720635); further: potency means the concentration at half of the fitted maximal effect
Outline: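 HepG2 cells (2,000/well) attached overnight at 37C, then took compound for 1 hr at 37C, 5% CO2. Mito-MPS dye was added for 30 min; fluorescence was read at 490/535 nm (monomers) and 540/590 nm (aggregates).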

[18] = qHTS assay to test for compound auto fluorescence at 535 nm (green) in HepG2 cells (AID 720675)
[19] = qHTS assay for small molecules that induce genotoxicity in human embryonic kidney cells expressing luciferase-tagged ATAD5 - cell viability (AID 651634; calls by dose curve; further: nearly all actives have a fitted effect of over 25% in size)
Outline: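 15.5 hr compound or vehicle exposure of HEK293T cells expressing luciferase-tagged ATAD5 at 37C; live-cell protease activity is read by fluorescence after 30 min of CellTiter-Fluor.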
Tags describe the fitted curve by direction and shape or compound fluorescence and quenching.

Glucocorticoid receptor (Homo sapiens), sequence (P04150 whole entry, looked up): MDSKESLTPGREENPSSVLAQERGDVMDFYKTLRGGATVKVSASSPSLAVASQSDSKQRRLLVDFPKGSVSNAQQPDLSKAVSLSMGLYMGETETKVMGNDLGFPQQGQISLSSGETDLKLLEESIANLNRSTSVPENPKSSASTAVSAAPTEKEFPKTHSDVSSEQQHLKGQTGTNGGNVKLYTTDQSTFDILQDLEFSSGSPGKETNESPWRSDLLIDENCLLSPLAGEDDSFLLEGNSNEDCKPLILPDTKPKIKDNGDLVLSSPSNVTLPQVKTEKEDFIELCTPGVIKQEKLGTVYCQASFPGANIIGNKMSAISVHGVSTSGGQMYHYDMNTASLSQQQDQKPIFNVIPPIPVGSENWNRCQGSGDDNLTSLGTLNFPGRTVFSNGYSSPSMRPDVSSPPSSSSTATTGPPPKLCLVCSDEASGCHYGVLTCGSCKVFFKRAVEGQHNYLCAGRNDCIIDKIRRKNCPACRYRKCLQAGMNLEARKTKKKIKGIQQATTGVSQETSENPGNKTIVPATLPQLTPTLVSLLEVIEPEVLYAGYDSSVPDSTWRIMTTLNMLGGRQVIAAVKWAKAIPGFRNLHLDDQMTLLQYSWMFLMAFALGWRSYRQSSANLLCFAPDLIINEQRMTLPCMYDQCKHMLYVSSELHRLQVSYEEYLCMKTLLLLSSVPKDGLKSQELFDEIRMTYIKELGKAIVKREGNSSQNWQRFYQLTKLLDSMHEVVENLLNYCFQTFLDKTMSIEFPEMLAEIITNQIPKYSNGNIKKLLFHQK

| SMILES | Potency [1] | Potency [2] | Potency [3] | Potency [4] | outcome [5] | Potency [6] | outcome [7] | Potency [8] | Potency [9] | Potency [10] | outcome [11] | Potency [12] | outcome [13] | Potency [14] | Potency [15] | Potency [16] | Potency [17] | Potency [18] | Potency [19] |
| --- | --- | --- | --- | --- | --- | --- | --- | --- | --- | --- | --- | --- | --- | --- | --- | --- | --- | --- | --- |
| O=C1OC2(c3cc(Br)c(O)c(Br)c3Oc3c2cc(Br)c(O)c3Br)c2c(Cl)c(Cl)c(Cl)c(Cl)c21 | inactive | 54.5 µM (active) | inactive | 1.41 µM (active) and 7.94 µM (active) | inactive | 2.51 µM [fluorescent] (active) and 14.1 µM [fluorescent] (active) | inactive | inactive | 2 µM [fluorescent] (active) and 14.1 µM [fluorescent] (active) | 1.78 µM [fluorescent] (active) and 10 µM [fluorescent] (active) | inactive | 28.2 µM [fluorescent] (active) | inactive | inactive | 49.1 µM (active) and inactive |  |  |  |  |
| C/C=C/C(=O)O | inactive | inactive |  |  | inactive | inactive | inactive | inactive | inactive | inactive | inactive | inactive | inactive | inactive | inactive | inactive |  |  |  |
| NC=O | inactive | inactive | inactive | inactive | inactive | inactive | inactive | inactive | inactive | inactive | inactive | inactive | inactive |  |  | inactive | inactive | inactive |  |
| CC1=CC2C3CC(C=C3C)C2C1 (configuration not stated) | inactive | inactive | inactive | inactive | inactive |  | inactive | inactive |  | inactive | inactive | inactive | inactive | inactive | inactive | inactive | inactive | inactive |  |
| CCCCCCCCCC(=O)OC | inactive | inactive | inactive | inactive | inactive |  | inactive | inactive | inactive | inactive | inactive | inactive | inactive |  |  |  |  | inactive | inactive |
| O=c1oc(=O)c2cc3c(=O)oc(=O)c3cc12 | inactive |  | inactive |  | inactive | inactive | inactive | inactive | inactive | inactive | inactive | inactive | inactive |  |  | inactive |  |  |  |
| COC(=O)C1=C(C)NC(C)=C(C(=O)OCCN(C)Cc2ccccc2)C1c1cccc([N+](=O)[O-])c1 (configuration not stated) | inactive |  |  |  | inactive | inactive | inactive | inactive | inactive | inactive | inactive | inactive | inactive |  | 23.9 µM (active) and 43.4 µM (active) |  |  | inactive |  |
| COc1cc([C@@H]2c3cc4c(cc3[C@H](O)[C@H]3COC(=O)[C@H]23)OCO4)cc(OC)c1OC |  | inactive | inactive | inactive | inactive | inactive | inactive |  | inactive | inactive | inactive | inactive | inactive | inactive |  |  | 150 nM (active) and 76.9 nM (active) | inactive |  |
| O=C(O)c1ccccc1Nc1cccc(C(F)(F)F)c1 | inactive |  | inactive | inactive | inactive |  | inactive |  | inactive | inactive | inactive | inactive | inactive |  | 49 µM (active) | inactive | 26.6 µM (active) and 43.3 µM (active) | inactive | inactive |
| COc1c(Cl)c(Cl)c(Cl)c(Cl)c1Cl | inactive | inactive | inactive | inactive | inactive |  | inactive | inactive |  | inactive | inactive | inactive | inactive | inactive | inactive |  |  |  | inactive |
| O=P(O)(O)O |  |  | inactive | inactive | inactive | inactive | inactive | inactive |  | inactive | inactive | inactive | inactive | inactive | inactive | inactive |  |  | inactive |
| O=C(COc1ccc(Cl)cc1)N1CCN(Cc2ccc3c(c2)OCO3)CC1 | inactive | inactive | inactive |  | inactive | inactive | inactive |  | inactive | inactive | inactive | inactive | inactive |  |  | inactive |  | inactive | inactive |
| c1ccc2sc(SSN3CCOCC3)nc2c1 | inactive | inactive | inactive | inactive | inactive | inactive | inactive | inactive | inactive | inactive | inactive | inactive | inactive |  |  |  |  | inactive | inactive |
| Cc1ccc2c(n1)Oc1ccc(C(C)C(=O)OCC(=O)N(C)C)cc1C2 (configuration not stated) |  | inactive | inactive | inactive | inactive | inactive | inactive | inactive | inactive | inactive | inactive | inactive | inactive | inactive | inactive | inactive |  |  | inactive |
| OC[C@H]1O[C@@H]2O[C@H]3[C@H](O)[C@@H](O)[C@@H](O[C@H]4[C@H](O)[C@@H](O)[C@@H](O[C@H]5[C@H](O)[C@@H](O)[C@@H](O[C@H]6[C@H](O)[C@@H](O)[C@@H](O[C@H]7[C@H](O)[C@@H](O)[C@@H](O[C@H]8[C@H](O)[C@@H](O)[C@@H](O[C@H]1[C@H](O)[C@H]2O)O[C@@H]8CO)O[C@@H]7CO)O[C@@H]6CO)O[C@@H]5CO)O[C@@H]4CO)O[C@@H]3CO | inactive | inactive | inactive |  | inactive |  | inactive | inactive | inactive | inactive | inactive | inactive | inactive | inactive | inactive | inactive |  | inactive | inactive |

From PubChem BioAssay (Tox21)
